Laboratory results published in ChEMBL document CHEMBL1157539, “Thousands of chemical starting points for antimalarial lead identification” (Nature, 2010).

What was measured:
Assay type in all cases: functional
Plasmodium falciparum [1] = assay: GSK_TCMDC: Inhibition of Plasmodium falciparum 3D7 in whole red blood cells, using parasite LDH activity as an index of growth. Test compounds present at 2uM
Plasmodium falciparum [2] = assay: GSK_TCMDC: Inhibition of Plasmodium falciparum Dd2 in whole red blood cells, using parasite LDH activity as an index of growth. Test compounds present at 2uM
HepG2 = assay: GSK_TCMDC: Percent inhibition of human HepG2 cell line. Test compounds present at 10uM.

`O=C(/C=C/c1ccc(Cl)c(Cl)c1)NCCCCCN1CCC(NC(=O)Nc2cc(Cl)cc(Cl)c2)CC1` gave an Inhibition (Plasmodium falciparum [1]) of 94%, an Inhibition (Plasmodium falciparum [2]) of 5% and an Inhibition (HepG2) of 98%.
Compound `CCCN1CCC=C(c2cccc(Nc3nccc(Nc4cc(OC)ccc4C)n3)c2)C1.Cl` has an Inhibition (Plasmodium falciparum [1]) of 88%, an Inhibition (Plasmodium falciparum [2]) of 35% and an Inhibition (HepG2) of 15%.
With `COc1cc(C(=O)Nc2nc3ccccc3[nH]2)ccc1OCC(=O)Nc1cccc(C(F)(F)F)c1` the Inhibition (Plasmodium falciparum [1]) was 100%, the Inhibition (Plasmodium falciparum [2]) was 33% and the Inhibition (HepG2) was 33%.
`CCOc1cccc(C(=O)Nc2cccc(CN3CCCN(Cc4ccc(O)cc4)CC3)c2)c1.O=C(O)C(F)(F)F` showed an Inhibition (Plasmodium falciparum [1]) of 91%, an Inhibition (Plasmodium falciparum [2]) of 31% and an Inhibition (HepG2) of 23%.
Work on `O=C(Nc1ccc(Cn2ncc(N3CCCNCC3)c(Cl)c2=O)cc1)Nc1cccc(Oc2ccccc2)c1.O=C(O)C(F)(F)F` yielded an Inhibition (Plasmodium falciparum [1]) of 81%, an Inhibition (Plasmodium falciparum [2]) of 41% and an Inhibition (HepG2) of 8%.
In the case of `CCCN1CCN(c2cc(S(=O)(=O)Nc3ccc(C(=O)NCc4cccc(C(F)(F)F)c4)cc3)ccc2OC)CC1.O=C(O)C(F)(F)F`, the Inhibition (Plasmodium falciparum [1]) is reported as 92%, the Inhibition (Plasmodium falciparum [2]) is reported as 8% and the Inhibition (HepG2) is reported as 27%.
Work on `Cc1cc(N/N=C/c2cccc([N+](=O)[O-])c2)c2ccccc2n1` yielded an Inhibition (Plasmodium falciparum [1]) of 100%, an Inhibition (Plasmodium falciparum [2]) of 98% and an Inhibition (HepG2) of 0%.
Work on `O=C(O)C(F)(F)F.O=S(=O)(NCCN1CCCC1)c1ccc(-c2ccc(CNCc3ccc(F)cc3)cc2)cc1F` yielded an Inhibition (Plasmodium falciparum [1]) of 82%, an Inhibition (Plasmodium falciparum [2]) of 21% and an Inhibition (HepG2) of 40%.
With `Cc1ccc2[nH]c(C)cc(=NN=Cc3ccccc3Cl)c2c1` the Inhibition (Plasmodium falciparum [1]) was 100%, the Inhibition (Plasmodium falciparum [2]) was 62% and the Inhibition (HepG2) was 6%.
`Cc1[nH]c(C)c(-c2ccc(CCc3cccc(C(F)(F)F)c3)nc2)c(=O)c1Cl` gave an Inhibition (Plasmodium falciparum [1]) of 99%, an Inhibition (Plasmodium falciparum [2]) of 97% and an Inhibition (HepG2) of 28%.
